Only some compounds are listed: those with a hit (about 4.6% of all), similar ones and a draw of the others.
Tau fibril ThT = inhibitors of human tau fibril formation, thioflavin T binding; P10636; recombinant tau K18 P301L, heparin-induced fibrillization, ThT fluorescence; Potency, µM (top dose mostly 57.4 µM), for the others: top-dose activity, negative = inhibition, most hits filed as inhibitors; 2.1% of 270,000 active; also: potency is read from the fitted curve at half-maximal effect; nearly all actives have a fitted effect of over 55% in size
Target sequence (P10636 561-689 P618L limits assumed): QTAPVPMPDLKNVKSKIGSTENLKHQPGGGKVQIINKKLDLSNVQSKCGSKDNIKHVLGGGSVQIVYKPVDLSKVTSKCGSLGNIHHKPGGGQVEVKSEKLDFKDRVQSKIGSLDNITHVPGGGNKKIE
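Heparin-induced (20 uM) aggregation of recombinant human K18 P301L tau, 15 uM unlabeled with 0.24 uM labeled, pH 7 acetate buffer, 6 hr at 37 C with compound. Fibrils quantified by 30 uM ThT fluorescence after 1 hr ambient incubation.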
PNC inhibitor = blocks assembly of the perinucleolar compartment. AID 2417. 3.1% of 140,000 active. PC3M PTB-GFP, PNC prevalence imaging, 16 h; active compounds read low. activity change (PNC), negative = inhibition, % at 10 µM;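 active = readout at or below -70, meaning at least 70% loss of cells showing the perinucleolar compartment, a nuclear body marking cancer cells; inconclusive = readout between -30 and a set limit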;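 also: plate controls were DMSO wells for no effect and camptothecin positive control wells for full effect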
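Compounds are pinned in duplicate onto adhered PC3M cells stably expressing GFP-tagged PTB and incubated 16 h at 37 C. Cells are then fixed, nuclei stained with Hoechst, and PNC-positive cells counted.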
Tau fluor cs = counter-screen for tau fibril formation inhibitors; 0.93% of 280,000 active; Potency, µM (titrated, usually from 57.7 µM), for the others: at the highest dose activity change, negative = decrease; AID 1463; tau K18 P301L (four-repeat tau fragment) Alexa594 fluorescence, heparin fibrillization; also: potency is read from the fitted curve at half-maximal effect; nearly all actives have a fitted effect of over 55% in size
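Human K18 P301L tau (15 uM unlabeled plus 0.24 uM Alexa 594-labeled, final) in 100 mM sodium acetate pH 7 was mixed with compound and 20 uM heparin and incubated 6 hr at 37 C.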
TR SRC2 fluor cs = alters Texas Red total fluorescence, flagging assay interference; Potency, µM (top dose mostly 106 µM), without a hit: at the top dose fluorescence change, negative = quenching; 0.29% of 280,000 active; TRb/SRC2 Texas Red total fluorescence interference; active = well fitted curve in either direction with a large enough effect; inconclusive = small, poorly fitted or top-dose-only effect; also: potency is read from the fitted curve at half-maximal effect
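Human TRβ ligand-binding domain (0.6 uM) and Texas Red SRC2 peptide (20 nM) in Tris buffer with 1 uM T3 and 5% DMSO were incubated with pinned compound for 5 hr at ambient temperature. Total fluorescence was computed as S + 2P (555/632 nm).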
Tau FP inhib = inhibitors of human tau fibril formation; Potency, µM (doses to about 57.7 µM), without a hit: top-dose activity, negative = inhibition, actives largely listed as inhibitors; K18 P301L tau heparin fibrillization, Alexa594 FP, 6 h; 0.39% of 280,000 active; also: potency is read from the fitted curve at half-maximal effect; nearly all actives have a fitted effect of over 55% in size
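Compound effects on tau fibrillization are measured by Alexa 594 fluorescence polarization (ex 555, em 632 nm). K18 P301L tau is used at 15 uM with 0.24 uM labeled tracer, and 20 uM heparin induces aggregation over 6 hr at 37 C.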
TRb-SRC2 inh = TRbeta-SRC2 interaction inhibition. P10828. TRbeta-SRC2 peptide binding, fluorescence polarization; receptor liganded with 1 µM T3. Potency, µM (highest dose often 106 µM), for inactives: at the top dose activity change, negative = inhibition, most hits filed as inhibitors. 0.065% of 280,000 active. AID 1469;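 also: potency is read from the fitted curve at half-maximal effect; plate controls were bound peptide for no effect and peptide without receptor for full effect; nearly all actives have a fitted effect of over 50% in size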
Target sequence (P10828 whole entry, looked up): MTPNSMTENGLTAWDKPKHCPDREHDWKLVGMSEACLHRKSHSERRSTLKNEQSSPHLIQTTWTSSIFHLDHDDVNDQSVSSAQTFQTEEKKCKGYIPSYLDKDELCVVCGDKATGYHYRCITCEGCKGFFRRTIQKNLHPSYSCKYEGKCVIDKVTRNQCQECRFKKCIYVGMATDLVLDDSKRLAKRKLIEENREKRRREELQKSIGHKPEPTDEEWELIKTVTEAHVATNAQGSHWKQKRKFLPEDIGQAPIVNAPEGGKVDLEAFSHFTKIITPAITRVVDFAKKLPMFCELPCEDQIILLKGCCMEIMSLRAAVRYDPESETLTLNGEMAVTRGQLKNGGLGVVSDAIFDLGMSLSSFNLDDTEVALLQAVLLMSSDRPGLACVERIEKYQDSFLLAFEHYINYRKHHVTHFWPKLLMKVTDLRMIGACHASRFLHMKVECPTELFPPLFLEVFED
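Each compound concentration gave % activity, normalized to unbound and bound Texas Red SRC2 controls, from polarization read after 5 hr ambient incubation with T3-loaded human TRb LBD.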
Numbers without * were called inactive; ? = inconclusive; · = not tested or not shown; [ ] = dose if it differs, or a comment. Unless noted, calls follow the shape of the dose curve; as a rule, active = well fitted curve in the direction sought with a large enough effect; inconclusive = small, poorly fitted or top-dose-only effect, or another doubt; inactive = no such curve, though single readings can be large; an effect the other way counts as inactive or inconclusive. Unless noted, % is scaled to controls: 0 for no effect and ±100 for the full control effect.

SMILES	Tau fibril ThT	PNC inhibitor	Tau fluor cs	TR SRC2 fluor cs	Tau FP inhib	TRb-SRC2 inh
c1ccc2c(c1)CCOC2CNCCCN1CCCCC1 (stereo not drawn)	-9.4%	5.4	-7.8%	3.2%	2.2%	0.6%
CCOC(=O)c1ccccc1NC(=O)CSc1nnnn1C1CCCCC1	14.1µM*	-21.0	?	1.0%	?	-1.0%
CCCCc1[nH]nc2c1C1(C(=O)N(CC)c3ccccc31)C(C#N)=C(N)O2 (stereo not drawn)	-8.6%	29.7	-12.2%	-2.3%	-0.1%	-2.2%
NC(=O)c1ccc(NC(=O)COC(=O)/C=C/c2cn(-c3ccccc3)nc2-c2cccnc2)cc1	8.8%	1.9	-26.8%	1.1%	-5.5%	10.6%
O=C(Nc1cccc(S(=O)(=O)Nc2ccc(Cl)cc2)c1)c1cc2c(s1)CCCC2	5.8%	-17.5	?	1.5%	14.1µM*	7.9%
Cc1noc(NS(=O)(=O)c2ccc(N/C=C\C(=O)c3ccc(Br)cc3)cc2)c1C	12.6µM*	·	-24.7%	-7.7%	-2.2%	3.0%
Cc1cccc(-c2noc(-c3cc4ccccc4oc3=O)n2)c1	?	-106.0*	-9.4%	-2.1%	-2.5%	4.3%
COc1ccc2c(c1)-c1nc(/N=C/c3c(O)ccc4ccccc34)sc1CC2	22.4µM*	-7.9	?	?	?	?
O=C(N/N=C/c1ccccc1Br)c1ccc(CSc2cccc3cccnc23)cc1	?	-7.7	-15.0%	-3.1%	?	-9.3%
COC/C=C/C1=CC2=CC(=O)C(C)(OC(=O)c3cnc4ccccc4n3)C(=O)C2=CN1CCCCO (stereo not drawn)	12.6µM*	·	-16.9%[11.6 µM]	?	?	-2.7%[11.2 µM]
NC(=O)c1ccc(N2CCN(c3ccc(O)cc3)CC2)c([N+](=O)[O-])c1	17.8µM*	·	-20.6%	-5.1%	0.9%	5.9%
CCSC1=NCCN1S(=O)(=O)c1ccc(Cl)cc1	-0.4%	·	-6.6%	2.7%	1.2%	-1.7%
CC1CCCCN1C(=O)CSc1nc2cc3c(cc2c(=O)n1Cc1ccc2c(c1)OCO2)OCO3 (stereo not drawn)	0.4%	-86.7*	-12.7%	-1.5%	-5.8%	-5.7%
COc1ccc(OC)c(S(=O)(=O)N2CCC(C(=O)Nc3cc(C)ccc3C)CC2)c1	6.0%	-18.0	-4.3%	-2.6%	-1.6%	-9.7%
COC(=O)c1ccc(NC(=O)CNCc2ccncc2)cc1	-15.5%	-18.9	-7.8%	-0.4%	-0.5%	3.2%
Cc1sc(NC(=O)c2ccco2)c(C(c2ccccc2)N2CCC(C)CC2)c1C (stereo not drawn)	-6.0%	·	-6.6%	-0.4%	8.9%	-1.4%
Cc1cccc(OCCCCCn2ccnc2)c1	-1.8%	?	0.3%	-1.5%	-6.7%	-0.2%
COc1cc(/C=C/C(=O)N2CCCCC2=O)cc(OC)c1OC	11.2µM*	·	-15.2%	-2.2%	?	0.0%
Cc1ccc(C(=O)Nc2ccc(C(=O)O)cc2)cc1S(=O)(=O)N1CCC(C)CC1	-6.3%	·	-7.5%	3.1%	-1.2%	?
CCc1ccc(-n2c(-c3ccccc3)c(C)n3c4c(=O)n(C)c(=O)n(C)c4nc23)cc1	-9.4%	·	-16.4%	56.2µM*[quencher]	7.4%	-17.3%
COc1ccccc1-c1cc(C(=O)Nc2sc3c(c2C#N)CCCC3)no1	35.5µM*	·	-21.9%	7.7%	?	-4.6%
CCOC(=O)c1ccccc1NC(=O)CSc1nccn1C	-1.5%	-100.0*	-0.3%	-5.9%	-0.8%	-2.8%
Cc1nc(=O)c(-c2ccccc2)c(C)n1-c1cccc(C(=O)O)c1	1.7%	-100.5*	-4.9%	-0.7%	-3.2%	6.6%
O=C(CC1NCCNC1=O)Nc1ccc2c(c1)OCO2 (stereo not drawn)	-4.1%	-90.7*	-4.4%	-7.4%	-6.6%	-1.3%
Cc1nc2ncnn2c(N2CCN(C(c3ccccc3)c3ccccc3)CC2)c1C	-14.5%	-16.2	-4.8%	1.1%	-10.2%	-13.5%
SMILES	Tau fibril ThT	PNC inhibitor	Tau fluor cs	TR SRC2 fluor cs	Tau FP inhib	TRb-SRC2 inh
COc1ccc(C2C(C(=O)N3CCN(c4ccccc4)CC3)c3ccccc3C(=O)N2C)cc1 (stereo not drawn)	-3.7%	-100.0*	6.1%	-5.3%	13.0%	-5.7%
Clc1ccc(CN2CCC(Cc3ccccc3)CC2)cc1	-4.5%	-16.6	-6.0%	-4.3%	3.1%	4.1%
Cn1c(CCN2CCCCC2)nc2cc(NS(=O)(=O)c3ccc(Cl)cc3)ccc21	7.3%	-92.6*	5.3%	4.4%	0.7%	?
CN(C)c1ccc(/C=N/NC(=O)c2ccccn2)cc1	?	·	-18.0%	-5.5%	-11.1%	5.2%
CC(C)(C)c1ccc(C(=O)Nc2ccc(N3CCOCC3)cc2)cc1	4.47µM*	-28.5	?	-5.0%	-12.3%	0.6%
CC1(C)Cc2c(c(N3CCOCC3)nc3sc(C(N)=O)c(N)c23)CO1	-11.7%	·	-19.2%	-4.7%	11.0%	-4.1%
CC(=O)c1ccc(N2CCN(C(=S)Nc3cc(C)ccc3C)CC2)cc1	-14.4%	-90.2*	0.1%	2.9%	9.2%	5.2%
CCOC(=O)N1CCC2(CC1)C(C#N)=C(N)Oc1c2c(C)nn1-c1cccc(Cl)c1	22.4µM*	-22.3	?	-1.3%	-12.3%	1.1%
OCC(O)C(O)C(O)CO (stereo not drawn)	-5.4%	·	-7.7%	-0.8%	-1.3%	-1.0%
COc1ccc(C2(Nc3cccc(C(=O)O)c3C)C(=O)c3ccccc3C2=O)cc1	1.6%	·	1.5%	-3.4%	-1.4%	-1.0%
O=C(COC(=O)c1ccc2c(c1)OCCO2)Nc1cccc(S(=O)(=O)N2CCOCC2)c1	3.2%	·	-15.8%	1.1%	-11.1%	6.9%
NCCNc1ccc([N+](=O)[O-])cc1	-8.3%	·	-9.5%	0.2%	-7.8%	-1.2%
COC(=O)c1ccc(NS(=O)(=O)c2ccc3[nH]c4c(c3c2)CCCC4)cc1	1.4%	·	10µM*[quencher]	28.2µM*[quencher]	-14.0%	-4.8%
Cc1ccc(/C=N/n2c(C)nnc2C)o1	-2.8%	14.6	-3.4%	-6.1%	-1.7%	-1.6%
Cc1noc(NS(=O)(=O)c2ccc(NC(=O)Nc3ccc(Cl)c(Cl)c3)cc2)c1C	?	?	11.2µM*[quencher]	-11.1%	?	-6.7%
COc1ccc(N(CC(=O)NC2CCCCC2)C(=O)CNC(=O)c2ccco2)cc1OC	1.7%	-100.0*	2.8%	-5.6%	-0.9%	-2.4%
COC(=O)c1ccc(NS(=O)(=O)c2ccc3[nH]c4c(c3c2)CCCCC4)cc1	-0.8%	·	3.98µM*[quencher]	?	?	-7.3%
O=Cc1[nH]c2ccccc2c1N(C(=O)CCl)c1ccccc1	31.6µM*	·	-26.8%	0.0%	?	1.2%
CC(C)(C)c1ccc(/C=N/N2CCN(c3ccccn3)CC2)cc1	?	·	-24.8%	-3.4%	1.3%	1.5%
COc1cc2c3c(c1)-c1c(sn(-c4cc(OC)ccc4OC)c1=S)C(C)(C)N3C(=O)C2=O	?	-1.0	-26.5%	-2.5%	5.8%	-1.9%
COC(=O)c1sc(N2C(=O)C(=O)/C(=C(/O)c3ccccc3)C2c2ccco2)nc1C (stereo not drawn)	-14.0%	-83.9*	-2.5%	-2.2%	-9.2%	4.2%
O=C(NC(=S)Nc1ccc(NC(=O)c2ccco2)cc1)c1ccccc1	-4.3%	-88.0*	2.1%	-2.6%	-10.9%	4.8%
Cc1ccc([N+](=O)[O-])cc1-c1[nH]c(-c2ccc(O)c(O)c2)nc1-c1ccccc1	?	5.4	12.6µM*[quencher]	-5.2%	16.1%	7.2%
